The list shows a part of the results. No count for the full screen is at hand.
Target: furin, P09958
Test: furin cleavage Z-score vs untreated control; higher = more cleavage, active = 3.5 or more, inactive = 1 or less, 8 variable residues between constant flanks
How it was run: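 Peptides 8 residues long, fused to a cDNA oligonucleotide, were fixed to magnetic beads by the N-terminus and exposed to purified furin. The 0.01 ml reactions contained 50 mM HEPES pH 7.5 with CaCl2 and NaCl at 1:10 enzyme:substrate and ran 7.5, 15 or 30 min. For the cleavage Z-score, log counts of sequenced released DNA were compared with furin-free reactions, lowess-adjusted and scaled by median absolute deviation.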

furin, P09958, sequence (P09958 whole entry): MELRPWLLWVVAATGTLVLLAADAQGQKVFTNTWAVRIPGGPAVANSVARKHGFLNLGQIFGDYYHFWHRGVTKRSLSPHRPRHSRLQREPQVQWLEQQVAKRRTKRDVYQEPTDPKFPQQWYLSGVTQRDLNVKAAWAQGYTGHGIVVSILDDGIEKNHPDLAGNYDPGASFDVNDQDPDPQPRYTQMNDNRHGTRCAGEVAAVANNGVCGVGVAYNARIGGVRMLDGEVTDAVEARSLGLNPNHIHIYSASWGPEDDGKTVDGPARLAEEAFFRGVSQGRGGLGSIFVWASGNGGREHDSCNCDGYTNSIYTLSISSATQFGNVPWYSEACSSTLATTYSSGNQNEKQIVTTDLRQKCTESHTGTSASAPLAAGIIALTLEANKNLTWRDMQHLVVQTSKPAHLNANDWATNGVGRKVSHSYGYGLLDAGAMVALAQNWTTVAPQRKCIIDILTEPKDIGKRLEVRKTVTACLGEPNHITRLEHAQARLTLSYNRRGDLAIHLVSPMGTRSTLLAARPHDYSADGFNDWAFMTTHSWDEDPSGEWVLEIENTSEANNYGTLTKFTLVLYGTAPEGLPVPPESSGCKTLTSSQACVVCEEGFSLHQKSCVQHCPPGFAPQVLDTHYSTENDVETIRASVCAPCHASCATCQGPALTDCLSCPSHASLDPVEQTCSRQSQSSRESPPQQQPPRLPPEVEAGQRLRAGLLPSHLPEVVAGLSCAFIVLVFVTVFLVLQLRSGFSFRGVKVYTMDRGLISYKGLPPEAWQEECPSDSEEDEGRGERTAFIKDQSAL

Row | Sequence | furin cleavage Z-score (7.5 min) | furin cleavage Z-score (15 min) | furin cleavage Z-score (30 min)
1 | CAEVVTHTWVAGNASASA [HC149] | -0.408 (inactive) | -0.439 (inactive) | 0.597 (inactive)
2 | CALAYGLRSKAGNASASA [TR9] | -0.353 (inactive) | 0.335 (inactive) | -1.59 (inactive)
3 | CASTYCSAHLAGNASASA [HC2509] | -0.262 (inactive) | -0.642 (inactive) | 2.3
4 | CAEVHCHRPSAGNASASA [HC2355] | 1.25 | 0.809 (inactive) | 1.14
5 | CAVAVEPVVFAGNASASA [HC645] | 1.23 | -0.0223 (inactive) | -0.472 (inactive)
6 | CARTKRYVVFAGNASASA [FS-2095] | 4.82 (active) | 4.06 (active) | 6.56 (active)
7 | CARKGRYKAFAGNASASA [FS-2960] | -0.402 (inactive) | -0.376 (inactive) | -0.0128 (inactive)
8 | CARTKRDVYQAGNASASA [FS-2825] | 9.66 (active) | 11.4 (active) | 9.76 (active)
9 | CAEISVPAEIAGNASASA [HC1294] | -0.695 (inactive) | -1.61 (inactive) | -1.39 (inactive)
10 | CASTFCSAHLAGNASASA [HC2507] | -0.833 (inactive) | -0.376 (inactive) | -0.904 (inactive)
11 | CAQLEVVTSTAGNASASA [HC2282] | 0.398 (inactive) | 1.61 | 0.854 (inactive)
12 | CAYLYGVGSSAGNASASA [HC511] | 0.568 (inactive) | -0.0293 (inactive) | 0.0874 (inactive)
13 | CAARKMIGGHAGNASASA [HC623] | 0.0211 (inactive) | 1.66 | 1.13
14 | CAAPPRARRHAGNASASA [FS-975] | 8.59 (active) | 9.67 (active) | 6.85 (active)
15 | CASRRRARRHAGNASASA [FS-1416] | 7.59 (active) | 6.18 (active) | 7.01 (active)
16 | CASRRRTRRPAGNASASA [FS-873] | 0.729 (inactive) | 0.54 (inactive) | 0.884 (inactive)
17 | CASRIRIERVAGNASASA [FS-1087] | 0.306 (inactive) | 3.11 | 2.24
18 | CAARQRTRRHAGNASASA [FS-1112] | 11.1 (active) | 12.6 (active) | 10 (active)
19 | CASRRRMKRVAGNASASA [FS-1167] | 11 (active) | 12 (active) | 9.11 (active)
20 | CASRRRFYRPAGNASASA [FS-506] | -1.15 (inactive) | 0.235 (inactive) | -2.19 (inactive)
21 | CAPPLRAWRHAGNASASA [HC1618] | -0.103 (inactive) | 0.906 (inactive) | -0.71 (inactive)
22 | CAEVLCHRPSAGNASASA [HC2345] | 1.1 | -0.279 (inactive) | 0.507 (inactive)
23 | CAMEECSQHDAGNASASA [HC1771] | -0.304 (inactive) | 0.175 (inactive) | 0.222 (inactive)
24 | CAAVQTNWQKAGNASASA [HC1035] | 0.252 (inactive) | 0.157 (inactive) | -0.0579 (inactive)
25 | CAMYVGGVEHAGNASASA [HC476] | -0.473 (inactive) | -0.882 (inactive) | -0.205 (inactive)
26 | CATTPFSGSWAGNASASA [HC46] | -0.133 (inactive) | -0.615 (inactive) | -0.727 (inactive)
27 | CATPPRSKRVAGNASASA [FS-1096] | 4.55 (active) | 6.1 (active) | 4.13 (active)

— the supplement of paper PMC3545927
